An excerpt weighted towards active compounds, which were near 4% of everything screened.
Glioma ERSR ind = qHTS for Inducers of the Endoplasmic Reticulum Stress Response (ERSR) in Human Glioma: qHTS; U87-MG GRP78 promoter luciferase reporter, 16 h; Potency, µM, without a hit: top-dose activation, most hits filed as activators; 0.02% of 420,000 active; active = well fitted activation curve with a large enough effect; also: potency is read from the fitted curve at half-maximal effect; series mostly up to about 76 µM; % of control where 0% means no effect; nearly all actives have a fitted effect of over 35% in size
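Stably transfected U87-MG glioma cells carrying a GRP78-based luciferase sensor; 16 h compound incubation. Luminescence end-point read 10 min after Bright-Glo addition at room temperature.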
TRHR enhancer = qHTS for Small Molecule Agonists and Allosteric Enhancers of Human TRH Receptor: Primary Screen for Enhancers. TRHR cells, fluo-8 calcium fluorescence, EC20 TRH enhancement. enhancement, % at 2 µM. 0.66% of 360,000 active. AID 493056, 2011; in the data active = enhancement above about 30%; also: 0% is about no effect
Target sequence (P34981 whole entry, looked up): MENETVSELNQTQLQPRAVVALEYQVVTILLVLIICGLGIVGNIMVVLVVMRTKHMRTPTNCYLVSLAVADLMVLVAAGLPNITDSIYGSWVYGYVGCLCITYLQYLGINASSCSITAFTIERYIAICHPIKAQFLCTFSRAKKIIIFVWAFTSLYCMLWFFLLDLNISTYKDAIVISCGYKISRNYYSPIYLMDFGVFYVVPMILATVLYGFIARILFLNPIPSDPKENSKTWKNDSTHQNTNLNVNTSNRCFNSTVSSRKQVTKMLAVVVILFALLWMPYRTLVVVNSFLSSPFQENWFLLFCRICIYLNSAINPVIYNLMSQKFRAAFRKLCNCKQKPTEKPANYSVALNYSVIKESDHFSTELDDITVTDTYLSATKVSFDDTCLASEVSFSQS
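Enhancer read-out: after compound pinning and an initial kinetic agonist-mode read, an EC20 of TRH (10 nM final) was injected and fluo-8 calcium signal (Ex 480/Em 530) followed at 1 s/cycle for 100 cycles in TRHR-expressing cells.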
D1 PAM = Potentiators of Human D1 Dopamine Receptor: qHTS; D(1A) dopamine receptor (Homo sapiens), P21728; HEK293 TREx D1 cells, calcium flux, dopamine EC20 potentiation; potentiation, % at 10 µM; 0.036% of 360,000 active; AID 504651, 2011; in the data active = potentiation above about 30%; also: 0% is about no effect
D1 antag = Antagonist of Human D 1 Dopamine Receptor: qHTS | D(1A) dopamine receptor (Homo sapiens), P21728 | AID 504652, 2011 | 3.2% of 360,000 active | HEK293 TREx D1 cells, calcium flux, dopamine EC80; active compounds read low | activity change, negative = inhibition, % at 10 µM; in the data active = activity change below about -30%; also: % is scaled to controls: 0 for no effect and ±100 for the full control effect
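Allosteric or orthosteric antagonism assessed as attenuation of the calcium response to EC80 dopamine, added 180 s after compound, in induced HEK293 Trex D1 cells loaded with no-wash calcium dye.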
TRHR ag = qHTS for Small Molecule Agonists and Allosteric Enhancers of Human TRH Receptor: Primary Screen for Agonists; AID 493084, 2011; 0.18% of 360,000 active; activation, % at 2 µM; Thyrotropin-releasing hormone receptor (Homo sapiens), P34981; TRHR cells, calcium flux fluo-8, FDSS agonist mode; also: 0% is about no effect
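TRHR-expressing cells, plated overnight in medium with 10% serum, were loaded with fluo-8 calcium dye at room temperature. After a 10 s baseline, library compound was pin-added and calcium release was recorded kinetically (ex 480/em 530) as agonist response.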
D1 ag = Allosteric Agonists of the Human D1 Dopamine Receptor: qHTS; D(1A) dopamine receptor (Homo sapiens), P21728; HEK293 T-REx D1 cells, calcium flux, agonist mode; activation, % at 2 µM; 1% of 360,000 active; AID 504660, 2011; also: 0% is about no effect
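Agonism was scored from calcium flux recorded over 180 s (1 read/s) after pintool compound addition, following a 10-cycle baseline. Cells were inducible force-coupled HEK293 TREx D1, plated overnight at 30 C and loaded with no-wash calcium dye.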
* hit, by the source's call; nt = no result shown. Rule as the data show it, unless noted: active = activation above about 30%; inactive = the rest.

SMILES | Glioma ERSR ind | TRHR enhancer | D1 PAM | D1 antag | TRHR ag | D1 ag
Cc1csc2c(NC3CCN(Cc4ccccc4)CC3)ncnc12 | -0.3% | 2.4 | -9.2 | -36.8* | 0.8 | 10.9
Cc1cc(C)cc(-n2ccnc2SCC(=O)Nc2ccc3c(c2)OCCO3)c1 | 0.4% | 4.2 | -4.0 | -25.2 | -1.1 | 0.0
Cc1c(C(=O)Nc2cccc([N+](=O)[O-])c2)csc1-c1ccccc1 | -7.7% | nt | nt | nt | nt | nt
N#CC1=C(N)N(c2ccc(Cl)cc2)C2=C(C(=O)CCC2)C1c1cc(CN2CCOCC2)cs1 (configuration not stated) | -4.4% | -1.9 | -1.9 | 1.3 | -2.8 | 1.1
CCN(CC(=O)Nc1c(F)cccc1F)C(=O)Cc1ccc2c(c1)CCC2 | 0.2% | -0.5 | -2.1 | -33.8* | -0.6 | 2.4
CCCCC(=O)NC(NC(=S)N1CCOCC1)C(Cl)(Cl)Cl (configuration not stated) | 1.3% | -1.6 | 5.4 | -34.0* | 0.2 | 4.8
CCCCCCOc1ccc(N2C(=O)CC(N3CCN(C(=O)c4ccco4)CC3)C2=O)cc1 (configuration not stated) | -2.6% | 0.3 | -3.8 | -40.8* | 0.5 | 19.4
COc1ccc(C(=O)N2CCN(C3CCC(c4ccccc4)CC3)CC2)cc1OC (configuration not stated) | -2.2% | -2.4 | -11.8 | -36.9* | -0.3 | -1.5
COc1ccc(CCNc2nc(C)nc3c2nnn3Cc2ccccc2)cc1 | -3.1% | -6.2 | -3.0 | -56.7* | 0.2 | -0.1
O=C1NC(=Nc2ccccc2Cl)SC1(CO)CO | -4.2% | 3.9 | -2.6 | 4.8 | -0.1 | 3.3
COc1cc(NC(=O)CC2C(=O)N(c3cccc(C)c3)C(=O)N2Cc2cccs2)cc(OC)c1 (configuration not stated) | -2.8% | -2.9 | -1.8 | 5.2 | 0.0 | 2.8
COc1cc(O)c(C(CCN2CCCCC2)c2ccc(N(C)C)cc2)c(OC)c1 (configuration not stated) | -2.2% | 1.9 | 0.1 | -33.5* | 0.6 | 9.6
CCCCn1c(=O)c(F)cn(Cc2ccc(OC)c([N+](=O)[O-])c2)c1=O | -0.9% | -5.8 | -5.0 | 13.0 | 16.9 | 74.7*
CCCNC(=O)COC(=O)c1cccnc1Nc1ccccc1F | -1.8% | 5.7 | -3.9 | -32.5* | -0.2 | 0.0
COc1ccc(F)cc1C(=O)C1CCCN(Cc2cn(C)c3ccccc23)C1 (configuration not stated) | -4.4% | 4.2 | -10.2 | -11.3 | 1.5 | 19.2
Cc1[nH]c2ccccc2c1/C=C/C(=O)c1ccccc1 | 7.3% | -0.3 | -3.1 | -19.8 | 8.3 | 41.3*
COc1c(O)cc2c(c1O)C(=O)CC(c1ccccc1)O2 (configuration not stated) | nt | -3.4 | 1.2 | -0.1 | -0.1 | -5.9
Cc1cc(C)c(C)c(S(=O)(=O)N2CCN(S(=O)(=O)c3ccc4c(c3)OCCO4)CC2)c1C | nt | 0.8 | -2.1 | -48.5* | 1.8 | 5.2
O=C(NCCNc1ccc([N+](=O)[O-])cc1C(F)(F)F)c1ccccc1 | -1.8% | -7.8 | -18.4 | -31.2* | -0.8 | 6.0
CCOC(=O)C(=O)c1csc(NC(=O)CCSc2ccc(C)cc2)n1 | -3.6% | 2.6 | -1.1 | -78.7* | -0.2 | 3.6
O=C(NCCN1CCOCC1)c1ccc(Cl)c([N+](=O)[O-])c1 | -0.4% | -3.0 | 0.1 | 5.3 | -0.2 | 5.9
O=C(O)C1CCCCC1C(=O)Nc1cccc(C(=O)N2CCCCC2)c1 (configuration not stated) | -3.3% | 2.3 | -2.8 | -5.7 | 0.2 | 0.8
COc1ccc(CCn2c(-c3ccncc3)n[nH]c2=S)cc1OC | 1.3% | 2.1 | -3.8 | nt | 0.1 | -0.7
Cc1ccc(C(OCC(O)CNC(C)c2ccccc2)c2ccccc2)cc1 (configuration not stated) | -15.4% | 10.7 | 4.0 | -38.2* | 0.8 | 13.8
O=C(c1cnn(-c2ccccc2)c1)c1ccc2ccccc2c1O | -2.3% | 12.1 | 10.1 | -31.9* | -0.4 | 4.6

Assay outcomes: PubChem, National Center for Advancing Translational Sciences (NCATS)
